Records with an inconclusive call do not appear. The source made the active and inactive calls. Calls come from the whole dose curve; as a rule, active = well fitted curve in the direction sought with a large enough effect; inconclusive = small, poorly fitted or top-dose-only effect, or another doubt; inactive = no such curve, though single readings can be large; an effect the other way counts as inactive or inconclusive.
target: Rap guanine nucleotide exchange factor 3 (Homo sapiens) (UniProt O95398); experiment: Confirmatory qHTS for antagonist of cAMP-regulated guanine nucleotide exchange factor 3 (EPAC1) (AID 1645880); details: EPAC1 Rap1B-BODIPY-GDP exchange, fluorescence; series mostly up to 115 µM; activity, negative = inhibition: at the top concentration; note: nearly all actives have a fitted effect of over 55% in size;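 for activity, negative = inhibition: plate controls were DMSO only for no effect and full effect of the ATA control for full effect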
How it was run: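 Released BODIPY-GDP fluoresces less than Rap1-bound BODIPY-GDP; the signal is followed at 480/540 nm at 5-min intervals over 30 min, after 5 min at room temperature. Reactions contain 100 nM EPAC1, 250 nM RAP1B-BODIPY-GDP and 50 uM GDP; results are normalized to ATA and DMSO.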
Potency is the fitted concentration of half-maximal effect.

Sequence of Rap guanine nucleotide exchange factor 3 (Homo sapiens) (O95398 whole entry, looked up): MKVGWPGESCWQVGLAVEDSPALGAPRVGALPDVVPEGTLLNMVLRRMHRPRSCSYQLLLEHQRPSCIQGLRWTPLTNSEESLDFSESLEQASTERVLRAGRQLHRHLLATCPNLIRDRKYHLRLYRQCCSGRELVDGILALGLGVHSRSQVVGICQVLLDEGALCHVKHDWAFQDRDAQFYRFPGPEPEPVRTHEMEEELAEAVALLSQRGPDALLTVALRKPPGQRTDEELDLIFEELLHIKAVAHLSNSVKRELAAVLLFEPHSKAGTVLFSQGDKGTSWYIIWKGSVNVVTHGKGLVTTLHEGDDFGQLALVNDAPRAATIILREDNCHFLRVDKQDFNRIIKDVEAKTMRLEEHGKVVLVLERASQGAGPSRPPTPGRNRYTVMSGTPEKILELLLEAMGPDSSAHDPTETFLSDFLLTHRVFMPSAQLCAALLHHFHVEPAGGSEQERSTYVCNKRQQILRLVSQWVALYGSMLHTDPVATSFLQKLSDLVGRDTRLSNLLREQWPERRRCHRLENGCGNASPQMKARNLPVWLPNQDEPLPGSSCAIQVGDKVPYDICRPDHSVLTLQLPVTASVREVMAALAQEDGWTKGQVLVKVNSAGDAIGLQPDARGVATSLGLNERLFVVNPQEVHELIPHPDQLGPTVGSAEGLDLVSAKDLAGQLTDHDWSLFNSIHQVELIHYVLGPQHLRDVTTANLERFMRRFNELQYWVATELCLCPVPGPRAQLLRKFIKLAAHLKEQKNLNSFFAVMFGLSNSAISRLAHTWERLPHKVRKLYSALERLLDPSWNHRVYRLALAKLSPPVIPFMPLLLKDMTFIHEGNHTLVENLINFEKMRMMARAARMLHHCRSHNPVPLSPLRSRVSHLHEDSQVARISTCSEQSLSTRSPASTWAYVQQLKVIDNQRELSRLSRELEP

activity, negative = inhibition, inactive:
CCN(CC)c1ccc2cc(-c3nc(-c4ccccc4F)no3)c(=O)oc2c1 60%
Cc1ccc(-c2cc(C(=O)Nc3ccc4c(c3)OCCO4)c3ccccc3n2)cc1 -11%
C[C@@H]1CN([C@@H](C)CO)S(=O)(=O)c2ccc(Br)cc2O[C@H]1CN(C)Cc1ccccc1F -47.6%
COCCn1c(=N)c(C(=O)NC2CCCC2)cc2c(=O)n3cc(C)ccc3nc21 -15.1%
COc1ccc(C2C=C(c3ccccc3)Nc3nnnn32)cc1 (stereo not given) -20%
CC(=O)/C(=C/N(C)C)Sc1ccc(C)cc1 -9.45%
Cc1ccc(C(=O)NCCCNC(=O)c2ccco2)cn1 -8.1%
CC(C)(C)c1ccc(OCCC(=O)OCC(=O)Nc2ccc(N3CCOCC3)cc2)cc1 -28.5%
C#CC(c1ccccc1)(c1ccccc1)n1ccnc1 -24.6%
O=C(O)CCn1cc(/C=C2\NC(=S)N(c3ccccc3)C2=O)c(-c2ccc(Br)cc2)n1 -26.8%
COc1ccc(OC)c(NC(=O)CN(C)CCOc2ccc(Br)cc2)c1 -17.5%
COCCCN1C(=O)C(CC(=O)NCc2cccc3ccccc23)CC(C(=O)N2CCCCCC2)=C1C (stereo not given) -14.6%
COC(=O)c1cc2oc(C)cc2n1Cc1c(C)cc(C)cc1C -48%
COc1ccc(N2CCN(C(=O)c3cc(C)on3)CC2)cc1 -17.5%
CCNC(=O)C1(C)CCN(C(=O)c2ccc(C(=O)OC)cc2)C1 (stereo not given) -20.5%
COc1ccc(C(C)=O)cc1COc1ccc(F)cc1 -20.8%
CCCCOC(=O)CSc1nnc(-c2ccc(Cl)cc2Cl)o1 -14.4%
CCN1C/C(=C/c2ccc(N3CCOCC3)cc2)C(=O)/C(=C/c2ccc(N3CCOCC3)cc2)C1 73.7%
C=CCSc1nc(-c2ccc(OC)cc2)c(C#N)c(=O)n1CC=C -19.4%
CCN(CC)CCn1c2c(c(SCC(=O)Nc3nc4ccccc4s3)nc1=O)CCCC2 -23%
O=C1CC(=O)N(CCc2ccccc2)C(=O)N1CCc1ccccc1 -20.2%
CCCCOc1ccccc1NC(=O)Cn1c(-c2cncs2)nc2ccccc21 -37%
CC(NCc1cccn1C)c1ccccc1 (stereo not given) -15.9%
N#Cc1c(NC(=O)c2ccccc2)sc2c1CCCCC2 -15.5%
CCOC(=O)C1=C(C)OC(N)=C(C#N)C1c1ccc(OC)c(CSc2ccccn2)c1 (stereo not given) -15.4%
COc1ccc(-c2cc(C(F)F)n3ncc(C(=O)N4CCc5ccccc54)c3n2)cc1 -13.9%
CN(C)CC/C=C1/c2ccccc2Sc2c(O)cc(Cl)cc21 -14.6%
CC(C)(C)c1cc(NC(=O)COC(=O)c2ccc(O)cc2O)n(-c2ccccc2)n1 -19.8%
COc1ccc(-c2nc3n(c(=O)c2C#N)CCS3)cc1 -15.9%
Cc1cscc1-c1ccc(C(=O)Nc2c(C)cccc2C)o1 -15.3%
COC(=O)c1c(NC(=O)c2c(OC)cccc2OC)sc2c1CCCC2 -17.9%
Cc1cccc(C(=O)Nc2ccc3c(c2)ncn3C)c1 -7.82%

Potency, active:
CC1(C(=O)NS(=O)(=O)c2ccc(Cl)s2)CCN1C(=O)C1(c2ccc(Cl)cc2)CCC1 (stereo not given) 9.53 µM
COc1ccc(/C=C2/SC(=S)N(c3ccc(S(=O)(=O)Nc4nccs4)cc3)C2=O)cc1 33.8 µM
CC(=N\NC(=O)c1ccccc1)/C(=N/O)C(=O)Nc1ccccc1 3.16 µM
CS(=O)(=O)c1ccc2c(c1)sc1nc(=O)c(/C=C3/C=CC(=O)C(O)=C3)c(N)n12 3.38 µM
O=C(O)c1ccccc1N/N=C/C1=C(N2CCOCC2)C(=C\c2ccccc2)/CC1 67.5 µM
CC(=O)Nc1ccc(C=NNc2ccc(S(=O)(=O)Nc3ccccc3C(=O)O)cc2[N+](=O)[O-])cc1 28.2 µM
CC1=NN(c2ccccc2)C(=O)C1/C=C1\NC(=S)NC1=O (stereo not given) 67.5 µM
CCOC(=O)c1sc(N2C(=O)C(O)=C(C(=O)c3ccco3)C2c2cccc([N+](=O)[O-])c2)nc1C (stereo not given) 5.36 µM

target: Rap guanine nucleotide exchange factor 3 (Homo sapiens) (UniProt O95398); experiment: Confirmatory qHTS for agonist of cAMP-regulated guanine nucleotide exchange factor 3 (EPAC1) (AID 1645881); details: EPAC1 Rap1B BODIPY-GDP exchange fluorescence; series mostly up to 154 µM; activation: at the top concentration; note: nearly all actives have a fitted effect of over 75% in size;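 for activation: EPAC1 catalysed release of BODIPY-GDP from Rap1B seen as fluorescence loss; 100% = effect of cAMP agonist control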

Potency, active:
CCN(CC)c1ccc2cc(-c3nc(-c4ccccc4F)no3)c(=O)oc2c1 50.1 µM
CCN1C/C(=C/c2ccc(N3CCOCC3)cc2)C(=O)/C(=C/c2ccc(N3CCOCC3)cc2)C1 100 µM

activation, inactive:
Cc1ccc(-c2cc(C(=O)Nc3ccc4c(c3)OCCO4)c3ccccc3n2)cc1 11.2%
C[C@@H]1CN([C@@H](C)CO)S(=O)(=O)c2ccc(Br)cc2O[C@H]1CN(C)Cc1ccccc1F 12.7%
COCCn1c(=N)c(C(=O)NC2CCCC2)cc2c(=O)n3cc(C)ccc3nc21 -6.25%
COc1ccc(C2C=C(c3ccccc3)Nc3nnnn32)cc1 (stereo not given) 7.02%
CC(=O)/C(=C/N(C)C)Sc1ccc(C)cc1 6.04%
Cc1ccc(C(=O)NCCCNC(=O)c2ccco2)cn1 6.76%
CC(C)(C)c1ccc(OCCC(=O)OCC(=O)Nc2ccc(N3CCOCC3)cc2)cc1 -14.3%
CC1(C(=O)NS(=O)(=O)c2ccc(Cl)s2)CCN1C(=O)C1(c2ccc(Cl)cc2)CCC1 (stereo not given) -2.65%
C#CC(c1ccccc1)(c1ccccc1)n1ccnc1 10.4%
O=C(O)CCn1cc(/C=C2\NC(=S)N(c3ccccc3)C2=O)c(-c2ccc(Br)cc2)n1 5.35%
COc1ccc(/C=C2/SC(=S)N(c3ccc(S(=O)(=O)Nc4nccs4)cc3)C2=O)cc1 5.04%
COc1ccc(OC)c(NC(=O)CN(C)CCOc2ccc(Br)cc2)c1 10.7%
COCCCN1C(=O)C(CC(=O)NCc2cccc3ccccc23)CC(C(=O)N2CCCCCC2)=C1C (stereo not given) 2.89%
CC(=N\NC(=O)c1ccccc1)/C(=N/O)C(=O)Nc1ccccc1 6.31%
COC(=O)c1cc2oc(C)cc2n1Cc1c(C)cc(C)cc1C -3.42%
COc1ccc(N2CCN(C(=O)c3cc(C)on3)CC2)cc1 8.97%
CS(=O)(=O)c1ccc2c(c1)sc1nc(=O)c(/C=C3/C=CC(=O)C(O)=C3)c(N)n12 9.85%
CCNC(=O)C1(C)CCN(C(=O)c2ccc(C(=O)OC)cc2)C1 (stereo not given) -2.38%
COc1ccc(C(C)=O)cc1COc1ccc(F)cc1 3.92%
O=C(O)c1ccccc1N/N=C/C1=C(N2CCOCC2)C(=C\c2ccccc2)/CC1 0.78%
CCCCOC(=O)CSc1nnc(-c2ccc(Cl)cc2Cl)o1 4.2%
CC(=O)Nc1ccc(C=NNc2ccc(S(=O)(=O)Nc3ccccc3C(=O)O)cc2[N+](=O)[O-])cc1 -5.28%
CC1=NN(c2ccccc2)C(=O)C1/C=C1\NC(=S)NC1=O (stereo not given) 5.06%
C=CCSc1nc(-c2ccc(OC)cc2)c(C#N)c(=O)n1CC=C -1.68%
CCN(CC)CCn1c2c(c(SCC(=O)Nc3nc4ccccc4s3)nc1=O)CCCC2 -1.54%
O=C1CC(=O)N(CCc2ccccc2)C(=O)N1CCc1ccccc1 -1.13%
CCOC(=O)c1sc(N2C(=O)C(O)=C(C(=O)c3ccco3)C2c2cccc([N+](=O)[O-])c2)nc1C (stereo not given) -28.9%
CCCCOc1ccccc1NC(=O)Cn1c(-c2cncs2)nc2ccccc21 11.7%
CC(NCc1cccn1C)c1ccccc1 (stereo not given) 4.2%
N#Cc1c(NC(=O)c2ccccc2)sc2c1CCCCC2 2.69%
CCOC(=O)C1=C(C)OC(N)=C(C#N)C1c1ccc(OC)c(CSc2ccccn2)c1 (stereo not given) 13.2%
COc1ccc(-c2cc(C(F)F)n3ncc(C(=O)N4CCc5ccccc54)c3n2)cc1 5.04%
CN(C)CC/C=C1/c2ccccc2Sc2c(O)cc(Cl)cc21 11.5%
CC(C)(C)c1cc(NC(=O)COC(=O)c2ccc(O)cc2O)n(-c2ccccc2)n1 10.4%
COc1ccc(-c2nc3n(c(=O)c2C#N)CCS3)cc1 -0.892%
Cc1cscc1-c1ccc(C(=O)Nc2c(C)cccc2C)o1 28.2%
COC(=O)c1c(NC(=O)c2c(OC)cccc2OC)sc2c1CCCC2 26.3%
Cc1cccc(C(=O)Nc2ccc3c(c2)ncn3C)c1 8.84%

— PubChem BioAssay (NCATS)
